The source of these data is PubChem BioAssay.

Results with a measured potency or affinity are listed apart. Active and inactive are the calls of the source. The limit is not given here; nearly all actives have IC50 up to about 0.98 µM.

This test deals with Calcium-dependent protein kinase 1 (Plasmodium falciparum (isolate 3D7)) (UniProt P62344). In words: PfCDPK1 kinase inhibitors, biochemical, TCAMS library (AID 1159585).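 Also: inhibitors leave more ATP so luminescence rises with inhibition.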 The conditions noted are these: recombinant PfCDPK1, Kinase-Glo ATP depletion luminescence. (In general: Kinase-Glo reads ATP consumption through a luciferase reaction.)
Sequence of Calcium-dependent protein kinase 1 (Plasmodium falciparum (isolate 3D7)) (P62344 whole entry, looked up): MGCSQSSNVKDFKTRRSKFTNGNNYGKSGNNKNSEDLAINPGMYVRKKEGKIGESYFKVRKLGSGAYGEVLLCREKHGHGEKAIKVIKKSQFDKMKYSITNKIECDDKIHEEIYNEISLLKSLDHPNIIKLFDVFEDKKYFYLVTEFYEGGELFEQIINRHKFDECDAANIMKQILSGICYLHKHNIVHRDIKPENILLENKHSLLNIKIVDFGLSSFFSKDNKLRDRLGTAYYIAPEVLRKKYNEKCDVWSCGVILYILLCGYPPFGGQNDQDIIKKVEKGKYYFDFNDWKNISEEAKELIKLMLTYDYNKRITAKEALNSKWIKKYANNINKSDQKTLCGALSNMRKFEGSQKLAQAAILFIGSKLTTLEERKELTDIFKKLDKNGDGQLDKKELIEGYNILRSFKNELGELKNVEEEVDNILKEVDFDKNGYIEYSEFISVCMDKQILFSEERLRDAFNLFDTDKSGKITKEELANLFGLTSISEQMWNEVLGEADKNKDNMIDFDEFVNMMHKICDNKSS
With `O=C(NCCCCCN1CCC(c2c[nH]c3ccccc23)CC1)c1ccc(Cl)c(Cl)c1`, the result was inactive. For `COc1cc(Cc2cnc(N)nc2N)cc(OCCCCCC(N)=O)c1OC` the value was “inactive”; for `O=C(/C=C/c1ccc(C(F)(F)F)cc1)NCCCCCN1CCN(C(=O)Nc2ccc(F)c(Cl)c2)CC1`, “inactive”. The result for `O=C(NC1CC1)c1ccc(N2CCC(COc3cccc(F)c3)CC2)nc1` reads “inactive”. The result for `O=C(Nc1cccc(CN2CCCN(Cc3ncc[nH]3)CC2)c1)c1cc2ccccc2s1` reads “inactive”. As for `O=c1cc(NCCCNCc2cc3c(Cl)cc(Cl)cc3[nH]2)[nH]c2ccccc12`, the result was inactive. For `COc1ccc(CNCc2ccc(-c3cccc(-c4nc5c(C)cccc5[nH]4)c3)cc2)cc1` the value was “inactive”; for `CN(C)Cc1cccc(CNC(=O)c2sccc2OCc2ccc(Cl)cc2)c1`, “inactive”.

`COc1cc2nc(SCC(C)C)n(CCCn3ccnc3)c(=N)c2cc1OC`: the outcome was inactive.

As to `CCOc1ccc2nc(C)cc(NN=Cc3cccc(F)c3)c2c1`, the result was inactive.

In the case of `O=C(NC1CC1)c1ccc(N2CCC(Cc3ccccc3)CC2)c([N+](=O)[O-])c1`, the result was inactive.

As to `O=S(=O)(ON=C1CCc2ccccc21)c1ccc(Cl)cc1`, the outcome was inactive. For `CCc1cn2c3c(cc(C(=O)N[C@@H](Cc4cccc(F)c4)[C@H](O)CNC4CCOCC4)cc13)N(C)S(=O)(=O)CC2` the value was “inactive”; for `COc1ccc(Cl)cc1NC(=O)C(C)Nc1ccc(-c2ccccc2)cc1` (stereo unspecified), “inactive”; for `CC(Cc1ccc(OCCCCOc2ccccc2)cc1)NCCc1ccc(Oc2ccccc2)cc1` (stereo unspecified), “inactive”.

For `OCCN1CCN(Cc2ccc(-c3cccc(-c4nc5ccc(C(F)(F)F)cc5[nH]4)c3)cc2)CC1`, the result was inactive.
